Most compounds without a hit are left out; they make up all but 4.2% or so of the library.
S1P4 agonist – agonists of human S1P4 receptor | S1P4-expressing cell line, agonist reporter assay | 220,000 tested, 0.35% active | activation, % at 4.98 µM | O95977; in the data active means activation above about 11%;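 further: 0% = DMSO vehicle and 100% = reference agonist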
Target sequence (O95977 whole entry, looked up): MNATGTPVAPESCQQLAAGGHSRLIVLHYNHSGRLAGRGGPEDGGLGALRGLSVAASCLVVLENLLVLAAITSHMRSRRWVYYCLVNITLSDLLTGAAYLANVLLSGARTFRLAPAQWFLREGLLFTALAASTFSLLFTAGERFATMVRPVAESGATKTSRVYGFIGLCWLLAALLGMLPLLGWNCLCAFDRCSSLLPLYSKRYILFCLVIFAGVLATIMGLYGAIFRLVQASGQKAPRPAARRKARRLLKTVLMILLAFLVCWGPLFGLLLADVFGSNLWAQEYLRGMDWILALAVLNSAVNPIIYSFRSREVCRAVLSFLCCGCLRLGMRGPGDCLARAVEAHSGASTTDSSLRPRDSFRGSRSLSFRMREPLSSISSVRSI
S1P4 antag – antagonists of human S1P4 receptor; AID 1510; inhibition, % at 4.98 µM; 220,000 tested, 0.26% active; S1P4-expressing cells, antagonist mode, reporter read-out; in the data active means inhibition above about 29%;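 further: 0% = wells stimulated with agonist and 100% = vehicle wells without agonist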
CHOP inh – inhibitors of CHOP induction in ER stress response | CHO-K1 CHOP-promoter luciferase, tunicamycin-induced, 15-18 h | inhibition, % at 10 µM | 220,000 tested, 3.8% active | AID 2732;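 active means compounds that reduced the stress-induced luciferase reporter signal by more than about 70% of percent inhibition, limit read from the data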;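 further: 0% = tunicamycin plus vehicle and 100% = wells without tunicamycin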
Hsp70 activator – switches on Hsp70 transcription | HeLa Hsp70 promoter luciferase reporter, luminescence; scaled: vehicle 0, proteasome-inhibitor control 100% | activation, % at 10 µM | 200,000 tested, 0.04% active;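 active means activation above the mean across all tested compounds plus 3 SD, cutoff set per campaign, cut at about 5.5% in these data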;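 further: 100% = MG132 at 30 µM as the positive control and 0% = DMSO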
Hsp70 act DR – activates Hsp70 transcription in dose response; shares compounds with Hsp70 activator; HeLa hsp70.1pr-luc reporter, luciferase luminescence; calls only at 99 µM; 70 tested, 10% active; AID 1252;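 active means over 50% activation at some tested dose; inactive means under 50% activation at every tested dose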
S1P4 antag cf – confirmation of human S1P4 receptor antagonists; shares compounds with S1P4 antag; S1P4-expressing cell line, antagonist mode, reporter read-out; inhibition, % at 4.98 µM; 520 tested, 71% active; AID 1524; in the data active means inhibition above about 30%
S1P1 antag – human S1P1 antagonism as S1P4 antagonist counter-screen; 520 tested, 37% active; shares compounds with S1P4 antag; inhibition, % at 4.98 µM; cell-based S1P1 antagonist counterscreen, inhibition; AID 1564; in the data active means inhibition above about 40%;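 further: receptor stimulated with S1P near its EC80; 0% = agonist stimulated wells and 100% = vehicle only wells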
Numbers without * were called inactive; i = inactive; · = no result shown; + = active, no number; ! = a repeat was not active.

SMILES	S1P4 agonist	S1P4 antag	CHOP inh	Hsp70 activator	Hsp70 act DR	others
O=[N+]([O-])c1ccc(Oc2ccc(S(=O)(=O)Nc3ccccc3)cc2)cc1	1.5	-22.5	71.0*	-0.4	·
O=C(Nc1ccc(N2CCN(C(=O)c3ccccc3)CC2)cc1)c1ccc([N+](=O)[O-])o1	-0.2	83.8*	-51.8	32.0*	i	S1P4 antag cf=116.5*;S1P1 antag=77.1*
COc1ccccc1C(=O)c1cc2ccc(O)cc2oc1=O	2.5	-19.5	10.2	0.0	·
CN(Cc1ccco1)C(=O)Cn1nc(-c2ccc(Cl)cc2)ccc1=O	0.6	-25.0	1.6	9.3*	i
CCCCn1c(O)c(/C=C2\C=NN=C2c2ccccc2)sc1=S	-1.8	8.3	61.0	-0.3	·
COc1ccc(C(=O)NN)cc1	-1.2	6.1	-2.7	·	·
N#Cc1ccc(NC(=O)c2nc(-c3ccccc3)n(-c3ccccc3)n2)cc1	-1.7	-1.6	45.5	6.7*	i
CC(C)Cn1nnc2c(=O)oc3ccccc3c21	0.4	-3.7	-10.2	0.1	·
O=C(CCCOc1ccc(Cl)cc1Cl)N/N=C/c1ccccc1	0.8	-3.4	-11.6	-0.2	·
CCC(=O)n1nc(NCc2ccccc2OC)nc1NCc1ccccc1OC	0.1	1.8	76.1*	-0.6	·
N=c1n(CCN2CCCCC2)c2ccccc2n1CC(O)c1ccc(Cl)c(Cl)c1 (stereo unspecified)	-2.5	54.5*	-20.7	-0.4	·	S1P4 antag cf=58.4*;S1P1 antag=58.5*
O=C(OCn1ncc(Cl)c(Cl)c1=O)c1ccccc1Cl	-7.8	18.1	107.4*	7.4*	+
Cc1ccc(Nc2cc(C)nn2-c2nc(C)cc(=O)[nH]2)cc1	1.6	92.2*	·	90.3*	i	S1P4 antag cf=114.1*;S1P1 antag=94.7*
O=C1NC(=O)C2(COC3(CCCC3)OC2)S1	0.9	2.9	33.0	28.3*	i
CCCCCCCCn1c(N2CCN(c3cccc(Cl)c3)CC2)nc2c1c(=O)[nH]c(=O)n2C	0.1	-8.9	6.2	0.1	·
CCCC(=O)N1CCN(c2ccc(NC(=O)c3ccc([N+](=O)[O-])o3)cc2Cl)CC1	-0.1	87.2*	-62.0	34.6*	i	S1P4 antag cf=99.4*;S1P1 antag=48.5*
O=C(Nc1ccc2c(c1)OCO2)C1CC(c2ccc(F)cc2)=NO1 (stereo unspecified)	0.9	-0.7	39.8	-0.1	·
CC(CC1CC(C)(C)OC1=O)C(=O)Nc1ccc([N+](=O)[O-])cc1 (stereo unspecified)	1.2	0.1	18.4	5.6*	i
CS(=O)(=O)N(CC(=O)Nc1ccccc1)c1cccc(Cl)c1Cl	-0.9	-8.8	0.2	-0.2	·
CC(C)N(Cc1nc(-c2ccc(Cl)cc2)no1)C(=O)CCC1CCCC1	-0.1	-17.8	83.8*	-0.1	·
CCOc1ccc(-n2c(C)cc(/C=N/NC(=O)C(N)=O)c2C)cc1	0.6	4.2	-3.2	-0.2	·
CN(C)c1ccc(C(=O)c2ccc(N(C)C)c3ccccc23)cc1	-0.5	34.1*	·	1.4	·	S1P4 antag cf=50.3*;S1P1 antag=60.2*
Cc1ccc(-c2cc(-c3n[nH]c(=S)o3)c3ccccc3n2)cc1	-0.1	-10.1	23.0	-0.2	·
O=C(O)c1ccc(COc2ccc3c4c(c(=O)oc3c2)CCC4)o1	-1.4	-21.4	5.6	-0.2	·
O=C(O)CSc1ncnc2sc(-c3ccccc3)cc12	-0.5	5.4	-15.1	-0.1	·
SMILES	S1P4 agonist	S1P4 antag	CHOP inh	Hsp70 activator	Hsp70 act DR	others
COc1ccc(S(=O)(=O)N(Cc2cc3ccc(OC)cc3[nH]c2=O)CC2COCCO2)cc1 (stereo unspecified)	3.0	-16.9	1.8	0.1	·
O=C(NCCCN1CCOCC1)c1ccc(Cl)s1	-2.6	-21.8	-5.0	-0.2	·
Cc1ccc(-c2csc(Cc3nc(-c4cc5ccccc5oc4=O)cs3)n2)cc1	2.0	-7.5	30.3	-0.3	·
O=C(O)CCc1nc(-c2ccccc2)c(-c2ccccc2)o1	0.8	-1.5	-3.9	0.2	·
O=C(Nc1ccc(F)cc1)Nc1cc(OCC(F)(F)F)cc(OCC(F)(F)F)c1	-1.1	100.2*	102.2*	-0.4	·	S1P4 antag cf=110.4*;S1P1 antag=-28.6
COc1ccccc1C1Nc2cccc3cccc(c23)N1	-2.4	4.1	87.0*	24.1*	i
O=Nc1c(O)n(Cc2cccc(Cl)c2)c2ccccc12	-3.5	7.0	73.4*	-0.6	·
COC(=O)Nc1ccc(S(=O)(=O)NCc2ccccn2)cc1	-0.1	-10.5	-0.1	5.8*	i
O=C(NCc1ccco1)c1ccc2c(c1)CCO2	-1.0	30.2*	-19.4	·	·	S1P4 antag cf=3.1;S1P1 antag=-1.4
COc1cc(C2C3C(=O)N(c4ccc(F)cc4)C(=O)C3ON2c2ccccc2)ccc1O (stereo unspecified)	1.1	0.6	13.4	-0.1	·
CCOC(=O)/C(=C\c1cccnc1)C(=O)c1cc(C(C)=O)c(Nc2ccccc2)s1	-6.0	63.3*	·	16.8*	i
Cn1c(CCN2CCOCC2)nc2cc(NC(=O)COc3ccc(Cl)cc3)ccc21	2.4	15.6	-3.2	8.7*	i
Cc1cc(C)n(CC(=O)NCc2cc(-c3nn(C)c(=O)c4ccccc34)ccc2C)n1	0.7	-18.1	13.4	-0.1	·
CCOC(=O)c1ccc(NC(=O)c2n[nH]c(=O)c3ccccc23)cc1	-0.2	-9.1	13.8	-0.2	·
CC(=O)Oc1c(Cl)cc(Cl)cc1/C=C/c1ccc2ccccc2n1	1.9	1.7	16.9	-0.3	·
COc1ccc(-n2ncc(Cl)c(Cl)c2=O)cc1	-0.5	95.0*	69.7	0.6	·	S1P4 antag cf=118.1*;S1P1 antag=57.1*
CC1CCCCC1NC(=O)c1cn(C)c2ccc(S(=O)(=O)N3CCCC3)cc2c1=O (stereo unspecified)	-0.6	-11.1	22.8	-0.3	·
Cc1ccc(-n2nnnc2C(Cl)c2nnnn2-c2ccc(C)cc2)cc1	3.6	46.7*	91.1*	-0.3	·	S1P4 antag cf=73.9*;S1P1 antag=21.6
COCC(=O)Nc1cccc(Br)c1	-1.5	-24.8	19.2	6.3*	i
Cc1cc(NC(=O)c2ccc([N+](=O)[O-])o2)ccc1NC(=O)c1ccco1	-5.6	89.6*	-163.4	1.5	·	S1P4 antag cf=107.4*;S1P1 antag=58.2*
CCC1(C)OC(=O)N(CCCn2ccnc2C)C1(C)O (stereo unspecified)	0.9	-20.0	-1.7	-0.3	·
O=C(CCl)Nc1cc(SCC(O)CO)cc([N+](=O)[O-])c1 (stereo unspecified)	0.1	39.0*	-0.3	-0.7	·	S1P4 antag cf=112.4*;S1P1 antag=102.4*
CN(C)c1ccc(C(=O)NC2CCCc3ccccc32)cc1 (stereo unspecified)	-0.8	48.4*	-25.3	-0.1	·	S1P4 antag cf=56.2*;S1P1 antag=-10.2
CSc1nnc2c(n1)OC(c1cccn1C)N(C(C)=O)c1ccccc1-2 (stereo unspecified)	0.3	-21.4	14.7	0.3	·
CCCN1C(=O)S/C(=C/c2ccc(N3CCOCC3)o2)C1=O	-2.5	33.1*	-62.5	·	·	S1P4 antag cf=14.0;S1P1 antag=6.7
CC1=NOC(=O)/C1=C\c1ccc(-c2ccc(Cl)cc2Cl)o1	2.0	-28.0	112.1*	5.8*	i
COc1ccc(NC(=O)/C(Cl)=C(/Cl)S(=O)Cc2ccccc2)cn1 (stereo unspecified)	-2.9	90.9*	·	22.0*	i	S1P4 antag cf=122.7*;S1P1 antag=68.4*
COc1cc(SC)ccc1C(=O)Nc1c(C)cccc1C	0.0	81.1*	43.5	-0.2	·	S1P4 antag cf=85.0*;S1P1 antag=12.3
O=C(C1CCCN(S(=O)(=O)c2ccc(F)cc2)C1)N(Cc1cccs1)C1CC1 (stereo unspecified)	1.1	-10.2	18.3	-0.4	·
CC(C)C(=O)N1CCN(c2ccc(NC(=O)c3ccc([N+](=O)[O-])o3)cc2Cl)CC1	-3.2	46.8*	15.7	73.7*	i

High-throughput results deposited in PubChem by several laboratories.
